Here are results for seven compounds from PubChem BioAssay (NCATS).

Records with an inconclusive call do not appear. Active and inactive are the calls of the source. Unless noted, the call rests on the fitted dose curve.

Experiment [1] can be described thus: qHTS for Inhibitors of the Functional Ribonucleoprotein Complex (vRNP) of Lassa (LASV) Arenavirus: LASV Primary Screen - GLuc reporter signal (AID 1347082; calls by dose curve; tested in HEK293 reporter line; further: nearly all actives have a fitted effect of over 60% in size; further: potency means the concentration at half of the fitted maximal effect; on activity change, negative = inhibition: on the % scale 0 is the no-effect control and ±100 the full control effect). For orientation: qHTS replaces the single test concentration by a dilution series.
Experiment [2] is described as follows: qHTS for Inhibitors of the Functional Ribonucleoprotein Complex (vRNP) of Lassa (LASV) Arenavirus: Viability assay - alamar blue signal for LASV Primary Screen (AID 1347083; calls by dose curve; tested in HEK293 reporter line; further: nearly all actives have a fitted effect of over 80% in size; further: potency means the concentration at half of the fitted maximal effect).
Experiment [3] in a line: qHTS for Inhibitors of the Functional Ribonucleoprotein Complex (vRNP) of Lymphocytic Choriomeningitis Arenaviruses (LCMV): Viability assay - alamar blue signal for LCMV Primary Screen (AID 1347085; calls by dose curve; tested in HEK293 reporter line; further: nearly all actives have a fitted effect of over 80% in size; further: potency means the concentration at half of the fitted maximal effect).
Experiment [4] addresses Nucleoprotein (Lymphocytic choriomeningitis virus (strain Armstrong)) (UniProt P09992). Briefly: qHTS for Inhibitors of the Functional Ribonucleoprotein Complex (vRNP) of Lymphocytic Choriomeningitis Arenaviruses (LCMV): LCMV Primary Screen - GLuc reporter signal (AID 1347086). Further: nearly all actives have a fitted effect of over 70% in size. Further: potency means the concentration at half of the fitted maximal effect. On activity change, negative = inhibition: on the % scale 0 is the no-effect control and ±100 the full control effect.
A short description of experiment [5]: Primary qHTS for inhibitors of SARS-S pseudo-typed particle cell entry (AID 1479145). Further: on the % scale 0 is the no-effect control and ±100 the full control effect; nearly all actives have a fitted effect of over 45% in size.
Experiment [6] can be described thus: Primary qHTS for Huh7 cytotoxicity: counterscreen for inhibitors of MERS-S pseudotyped particle cell entry (AID 1479147). Further: on the % scale 0 is the no-effect control and ±100 the full control effect. Particulars: outcome: dose series up to 57.1 µM unless noted.
Experiment [7] in a line: Primary qHTS for inhibitors of MERS-S pseudo-typed particle cell entry (AID 1479149). Further: on the % scale 0 is the no-effect control and ±100 the full control effect; nearly all actives have a fitted effect of over 60% in size.
Experiment [8] in a line: Primary qHTS for Vero E6 cytotoxicity: counterscreen for inhibitors of SARS-S pseudo-typed particle cell entry (AID 1479150). Particulars: outcome: dose series up to 57.1 µM unless noted.
Experiment [9] can be described thus: Cytotoxicity counterscreen for inhibitors of SARS-CoV-2 cell entry (AID 1645845). Further: nearly all actives have a fitted effect of over 50% in size. In a few lines: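 48 h compound treatment (after 1 h preincubation), HEK293-ACE2 cells, 37 C/5% CO2; ATP luminescence endpoint; normalized to cell wells and media blanks.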
Background: Counterscreens check selectivity or assay interference.

Experiment [10] in a line: Primary qHTS to identify inhibitors of SARS-CoV-2 cell entry (AID 1645846). Further: nearly all actives have a fitted effect of over 45% in size. Conditions: activity change, negative = inhibition: at 57.1 µM (top of the series) unless noted. Summed up: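 Inhibition of spike-mediated entry was scored in human ACE2-transfected Expi293F cells. Particles were MLV-pseudotyped with Wuhan-Hu-1 S carrying a 19-aa C-terminal deletion; signal was luciferase after two days, scaled between spike PP and fusion-protein-free PP.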

The next experiment deals with CRL-7250. The experiment in a line: qHTS assay to identify novel small-molecules to repurpose for Merkel cell carcinoma treatment (AID 1296009; active means well fitted curve in the direction sought with a large enough effect; an effect the other way counts as inactive or inconclusive; further: nearly all actives have a fitted effect of over 60% in size). Conditions: MCC and control cell lines, CellTiter-Glo viability, 72 h; series mostly up to 92 µM. Summed up:
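After compound transfer in DMSO, plates were kept 72 hr at 37 degree celsius. Luminescent ATP signal from CellTiter-Glo served as viability measure, normalized against DMSO and no-cell controls.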

Experiment [11] can be described thus: Validation screen for inhibitors of Lassa infection (AID 463096). Further: on the % scale 0 is the no-effect control and ±100 the full control effect.
Experiment [12] in a line: Inducers of the Endoplasmic Reticulum Stress Response (ERSR) in human glioma: Validation (AID 504836; active means well fitted curve in the direction sought with a large enough effect; an effect the other way counts as inactive or inconclusive; further: 0% is about no effect). In a few lines:
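ERSR induction read as luciferase luminescence (Bright-Glo, 10 min at room temperature) in stably transfected human U87-MG glioma cells exposed to compounds for 16 h, using GRP78 as sensor.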

The target of experiment [13] is Bile acid receptor (Homo sapiens) (UniProt Q96RI1). Briefly: qHTS assay for small molecule agonists of farnesoid X receptor signaling (AID 588527).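 Further: 0% = vehicle basal and 100% = reference agonist.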 Particulars: HEK293T FXR-UAS-bla, beta-lactamase ratio, 16 h; activation: stronger effect = higher value. Summed up: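 Agonist-mode beta-lactamase reporter in GeneBLAzer FXR-UAS-bla HEK293T cells, titration up to 92 uM, 16 h exposure at 37 C, CCF4 fluorescence. Response scaled to DMSO (0%) and 100 uM chenodeoxycholic acid (100%), then Hill-fitted for EC50 and efficacy.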
Chain of Bile acid receptor (Homo sapiens) (Q96RI1 whole entry, looked up): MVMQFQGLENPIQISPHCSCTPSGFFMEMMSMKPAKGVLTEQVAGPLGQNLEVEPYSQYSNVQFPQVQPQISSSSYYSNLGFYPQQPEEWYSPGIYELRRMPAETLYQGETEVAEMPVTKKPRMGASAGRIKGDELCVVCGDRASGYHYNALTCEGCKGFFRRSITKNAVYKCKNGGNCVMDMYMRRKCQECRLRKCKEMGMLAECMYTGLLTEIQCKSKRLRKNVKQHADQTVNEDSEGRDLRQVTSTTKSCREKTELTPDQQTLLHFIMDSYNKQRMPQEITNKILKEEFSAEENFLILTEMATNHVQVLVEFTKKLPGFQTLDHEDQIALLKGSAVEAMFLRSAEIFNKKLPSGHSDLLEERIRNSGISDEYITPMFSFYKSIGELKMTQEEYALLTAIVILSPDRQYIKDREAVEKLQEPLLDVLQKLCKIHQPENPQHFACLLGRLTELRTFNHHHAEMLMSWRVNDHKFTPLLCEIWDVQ

For experiment [14], the target named is Peroxisome proliferator-activated receptor delta (Homo sapiens) (UniProt Q03181). Briefly: qHTS assay for small molecule agonists of peroxisome proliferator-activated receptor delta signaling (AID 588534).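 Further: 0% = DMSO basal wells and 100% = positive control agonist at 10 µM.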 In a few lines: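 Reporter cells were plated and held 5 hrs at 37 C before compounds were added. After 18 hrs at 37 C, CCF4 dye was loaded for 2 hrs at RT and fluorescence measured.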
Chain of Peroxisome proliferator-activated receptor delta (Homo sapiens) (Q03181 whole entry, looked up): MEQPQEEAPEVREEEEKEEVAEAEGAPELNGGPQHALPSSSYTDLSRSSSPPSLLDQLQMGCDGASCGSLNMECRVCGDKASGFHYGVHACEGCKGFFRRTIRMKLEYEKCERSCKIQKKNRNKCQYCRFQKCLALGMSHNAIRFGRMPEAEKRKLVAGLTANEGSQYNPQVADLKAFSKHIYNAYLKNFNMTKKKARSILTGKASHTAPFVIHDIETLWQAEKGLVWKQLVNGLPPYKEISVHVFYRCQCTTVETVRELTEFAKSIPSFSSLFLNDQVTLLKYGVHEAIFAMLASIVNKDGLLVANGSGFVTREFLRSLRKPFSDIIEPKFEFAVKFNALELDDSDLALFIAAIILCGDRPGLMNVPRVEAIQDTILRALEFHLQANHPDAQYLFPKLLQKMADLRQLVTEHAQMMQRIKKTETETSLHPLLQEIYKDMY

Chain of Nucleoprotein (Lymphocytic choriomeningitis virus (strain Armstrong)) (P09992 whole entry, looked up): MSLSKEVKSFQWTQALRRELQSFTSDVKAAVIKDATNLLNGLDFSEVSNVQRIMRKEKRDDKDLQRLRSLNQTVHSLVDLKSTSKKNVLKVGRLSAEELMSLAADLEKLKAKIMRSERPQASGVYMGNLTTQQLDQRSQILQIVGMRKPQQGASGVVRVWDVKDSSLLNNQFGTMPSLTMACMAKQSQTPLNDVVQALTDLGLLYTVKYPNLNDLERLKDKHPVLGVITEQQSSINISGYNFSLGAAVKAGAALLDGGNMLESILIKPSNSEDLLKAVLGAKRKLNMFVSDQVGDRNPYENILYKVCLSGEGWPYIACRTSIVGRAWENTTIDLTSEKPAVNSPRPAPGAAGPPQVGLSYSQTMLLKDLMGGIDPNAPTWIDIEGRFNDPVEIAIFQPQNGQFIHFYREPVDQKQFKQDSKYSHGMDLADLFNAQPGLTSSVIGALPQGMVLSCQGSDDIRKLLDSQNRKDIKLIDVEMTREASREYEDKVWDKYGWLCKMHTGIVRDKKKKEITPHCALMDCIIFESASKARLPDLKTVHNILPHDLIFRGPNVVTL

On to `C[C@@H]1CCO[C@H]2Cn3cc(C(=O)NCc4ccc(F)cc4F)c(=O)c(O)c3C(=O)N12`, for which the Potency result in [1], in experiment [2], in experiment [3], in [4], in experiment [5] and in [7] was “inactive” each time. Moreover, the Potency result (in [9]; in the experiment on CRL-7250) was “inactive” in each case. For the same compound, the result in [6] and in [8] was inactive. Moreover, the activity change, negative = inhibition in [10] was -84%.
In the case of `CC1COC2(CCN(c3nc(=O)c4cc(C(F)(F)F)cc([N+](=O)[O-])c4s3)CC2)O1` (centres undefined), the Potency result (in experiment [1]; in [2]; in experiment [3]; in [4]; in experiment [9]; with CRL-7250) was “inactive” each time.
Take `Cc1ccccc1-n1c(Cn2nc(-c3cccc(O)c3)c3c(N)ncnc32)nc2cccc(C)c2c1=O`: the Potency is 19.3 µM (active) in experiment [1], 6.11 µM (active) in experiment [2], 4.32 µM (active) in experiment [3] and 3.85 µM (active) in [4]. Further, the Potency entry (in experiment [9]; in the experiment with CRL-7250) was “inactive” in each case.
With `O=C(O)C1CCCN(CCC=C(c2ccccc2)c2ccccc2)C1` (centres undefined), the Potency result in experiment [11], in experiment [1], in experiment [2], in experiment [3], in experiment [4] and in [9] was “inactive” throughout. Also, in the experiment with CRL-7250, the Potency result was “inactive”. In experiment [12], the outcome was inactive. Moreover, the activity change, negative = inhibition in experiment [10] was -1.36%.
In the case of `CCOc1ccccc1OCCNC(C)Cc1ccc(OC)c(S(N)(=O)=O)c1` (centres undefined), the Potency result (in [1]; in experiment [2]; in experiment [4]; with CRL-7250) was “inactive” throughout.
On to `C[C@@H]1[C@H](C)CC[C@]2(C(=O)O)CC[C@]3(C)C(=CC[C@@H]4[C@@]5(C)CC[C@H](O)C(C)(C)[C@H]5CC[C@]43C)[C@@H]12`, for which the Potency result (in [1]; in experiment [4]; with CRL-7250) was “inactive” throughout. In addition, the Potency in experiment [2] was 35.2 µM (active).
Take `Cc1cc(O)c2c(c1)C(=O)c1cccc(O)c1C2=O`: the activation in [13] is -2.98% (inactive). Besides, the Potency entry in experiment [14], in experiment [1], in experiment [2], in experiment [3], in experiment [4] and in experiment [9] was “inactive” each time. Further, the Potency entry in the experiment on CRL-7250 was “inactive”. Further, in [10], the activity change, negative = inhibition is -17%.
